# Records with an inconclusive call do not appear. Calls of active or inactive are those of the source. Rule for the calls: active = hit-call score of the fitted dose curve at least 0.9, where 1 is the maximum; inconclusive = response in the unintended direction; inactive = score below 0.9.
# Key:
# [1] = biological target: human Androgen Receptor (AR), AR (gene 367) (UniProt P10275); assay: NVS_NR_hAR: NovaScreen (NVS) Nuclear Receptor Binding Assay for human Androgen Receptor (AR) (AID 2283332)
# Method in brief: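 Actives from a duplicate 25 uM single-point screen went on to concentration series. Read-out after 20 h was scintillation counting of displaced radioligand in LnCAP extract, with DMSO as baseline.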
# [2] = biological target: rat Mineralocorticoid Receptor (MR), Nr3c2 (gene 25672) (UniProt P22199); assay: NVS_NR_rMR: NovaScreen (NVS) Nuclear Receptor Binding Assay for rat Mineralocorticoid Receptor (MR) (AID 2283355)
# Method in brief: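 Cell-free radioligand binding to MR in adrenalectomized rat brain supernatant, scintillation counted 24 h after dosing. Loss of signal versus DMSO baseline marks displacement. Primary screen in duplicate at 25 uM; actives retested as concentration series.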
# [3] = biological target: bovine Estrogen Receptor (ER), ESR1 (gene 407238) (UniProt P49884); assay: NVS_NR_bER: NovaScreen (NVS) Nuclear Receptor Binding Assay for bovine Estrogen Receptor (ER) (AID 2283345);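 note: actives lower the bound radioligand count which means they displace the ER ligand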
# Method in brief: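 Cell-free radioligand binding with bovine uterine membrane extracts, read 18 hours after dosing by scintillation counting. Loss of signal versus DMSO baseline indicates displacement. Primary screen run in duplicate at 25 uM, actives followed in concentration series.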
# [4] = biological target: Estrogen receptor (Homo sapiens) (UniProt P03372); assay: NVS_NR_hER: NovaScreen (NVS) Nuclear Receptor Binding Assay for human Estrogen Receptor (ER) (AID 2283348)
# Estrogen receptor (Homo sapiens), sequence (P03372 whole entry, looked up, the tested form may be a part): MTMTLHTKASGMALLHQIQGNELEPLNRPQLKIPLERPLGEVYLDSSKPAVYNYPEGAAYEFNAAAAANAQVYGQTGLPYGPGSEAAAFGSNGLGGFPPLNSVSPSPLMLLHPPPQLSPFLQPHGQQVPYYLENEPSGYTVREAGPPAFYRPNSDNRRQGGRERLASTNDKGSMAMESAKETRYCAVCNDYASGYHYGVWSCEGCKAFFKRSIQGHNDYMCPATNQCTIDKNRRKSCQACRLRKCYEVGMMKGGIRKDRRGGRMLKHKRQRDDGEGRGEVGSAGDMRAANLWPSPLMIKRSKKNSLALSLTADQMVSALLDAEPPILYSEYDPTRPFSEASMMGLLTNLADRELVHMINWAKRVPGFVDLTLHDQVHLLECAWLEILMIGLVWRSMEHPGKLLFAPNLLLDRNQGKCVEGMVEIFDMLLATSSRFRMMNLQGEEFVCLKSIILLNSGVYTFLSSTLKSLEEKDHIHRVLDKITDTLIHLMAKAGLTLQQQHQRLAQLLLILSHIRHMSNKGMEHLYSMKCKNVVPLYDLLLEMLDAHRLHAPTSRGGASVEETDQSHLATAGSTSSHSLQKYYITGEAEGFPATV
# Method in brief: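 Cell-free radioligand binding with protein extracted from MCF7 cells; scintillation counting 18 hours after dosing. Loss of signal versus DMSO baseline read as displacement; primary single-concentration screen at 25 uM in duplicate, actives retested in concentration series.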
# [5] = biological target: Estrogen receptor (Homo sapiens) (UniProt P03372); assay: OT_ER_ERaERa_1440: Odyssey Thera (OT) 24-hour HEK293T Protein-Complementation Assay for Estrogen Receptor-alpha/-alpha Homodimer (AID 2283349);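 note: hits raise fluorescence above DMSO for agonists and antagonists alike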
# Method in brief: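 Readout is the rise in mean fluorescence from reporter fragment complementation when ERα LBD (aa 310-547) units dimerize in HEK293T cells. Measured 24 h after dosing and analysed as increase over DMSO control.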
# [6] = biological target: Estrogen receptor (Homo sapiens) (UniProt P03372); assay: OT_ER_ERaERa_0480: Odyssey Thera (OT) 8-hour HEK293T Protein-Complementation Assay for Estrogen Receptor-alpha/-alpha Homodimer (AID 2283351);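 note: rise in fluorescence from reassembled reporter fragments on ERα LBD homodimer in nucleus or whole cell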
# Method in brief: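 The readout is complementation of fragments fused to the human ER alpha ligand-binding domain (aa 310-547), stably expressed in HEK293T cells. After 8 h of exposure, the increase in nuclear/cytoplasmic fluorescence was measured by laser scanning cytometry and fitted relative to DMSO.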
# [7] = biological target: T1, Estrogen receptor (Homo sapiens) + Estrogen receptor beta (Homo sapiens) (UniProt P03372+Q92731); assay: OT_ER_ERaERb_0480: Odyssey Thera (OT) 8-hour HEK293T Protein-Complementation Assay for Estrogen Receptor-alpha/-beta Heterodimer (AID 2283352)
# T1 sequence (P03372 whole entry, looked up, the tested form may be a part): as above
# T1 sequence (Q92731 whole entry, looked up, the tested form may be a part): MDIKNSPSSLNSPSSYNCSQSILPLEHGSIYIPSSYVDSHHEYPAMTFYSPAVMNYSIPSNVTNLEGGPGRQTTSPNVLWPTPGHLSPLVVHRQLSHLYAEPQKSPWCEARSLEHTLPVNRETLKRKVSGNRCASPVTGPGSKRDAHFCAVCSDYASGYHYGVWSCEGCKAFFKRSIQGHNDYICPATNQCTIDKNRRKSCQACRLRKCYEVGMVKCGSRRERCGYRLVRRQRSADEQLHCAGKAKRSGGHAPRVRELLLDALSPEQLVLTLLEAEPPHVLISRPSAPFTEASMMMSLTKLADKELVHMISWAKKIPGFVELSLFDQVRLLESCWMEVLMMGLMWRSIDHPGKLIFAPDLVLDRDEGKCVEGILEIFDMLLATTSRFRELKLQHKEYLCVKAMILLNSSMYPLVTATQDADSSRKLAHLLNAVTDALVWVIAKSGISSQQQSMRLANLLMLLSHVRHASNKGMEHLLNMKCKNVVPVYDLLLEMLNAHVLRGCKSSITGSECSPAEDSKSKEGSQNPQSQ
# Method in brief: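 Fluorescence increase from reconstituted reporter fragments, quantified by laser scanning cytometer, reflects ER-alpha/ER-beta heterodimer formation in human HEK293T cells. Exposure 8 h; positive-direction fitting against DMSO vehicle.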
# [8] = biological target: T1, Estrogen receptor (Homo sapiens) + Estrogen receptor beta (Homo sapiens); assay: OT_ER_ERaERb_1440: Odyssey Thera (OT) 24-hour HEK293T Protein-Complementation Assay for Estrogen Receptor-alpha/-beta Homodimer (AID 2283356);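 note: heteromer of ER alpha and ER beta binding domains; hits raise reporter fluorescence and both agonists and antagonists give an increase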
# Method in brief: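 Fragment complementation between ER alpha (310-547) and ER beta (263-489) ligand-binding domains in HEK293T cells; signal read 24 h post-dosing by laser scanning cytometer. Gain of fluorescence relative to DMSO fitted.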
# [9] = biological target: Androgen Receptor/SRC-1 Co-activator, AR (gene 367) (UniProt P10275); assay: OT_AR_ARSRC1_0480: Odyssey Thera (OT) 8-hour HEK293T Protein-Complementation Assay for Androgen Receptor/SRC-1 Co-activator (AID 2283354);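 note: hits raise the complementation signal above DMSO so AC50 marks enhancers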
# Method in brief: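 HEK293T cells stably expressing AR and SRC-1 fused to split Venus YFP fragments via (Gly4Ser)2 linkers were read 8 h after compound dosing. Complementation was imaged at 488 and 635nm, and nuclear/cytoplasmic fluorescence ratio (488nm) was taken over ≥400 cells; gain-of-signal versus DMSO.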
# [10] = biological target: Retinoic acid receptor alpha (Homo sapiens) (UniProt P10276); assay: NVS_NR_hRAR_Antagonist: NovaScreen (NVS) Nuclear Receptor Binding Assay for human Retinoic Acid Alpha Receptor Antagonism (RAR) (AID 2283358)
# Retinoic acid receptor alpha (Homo sapiens), sequence (P10276 whole entry, looked up): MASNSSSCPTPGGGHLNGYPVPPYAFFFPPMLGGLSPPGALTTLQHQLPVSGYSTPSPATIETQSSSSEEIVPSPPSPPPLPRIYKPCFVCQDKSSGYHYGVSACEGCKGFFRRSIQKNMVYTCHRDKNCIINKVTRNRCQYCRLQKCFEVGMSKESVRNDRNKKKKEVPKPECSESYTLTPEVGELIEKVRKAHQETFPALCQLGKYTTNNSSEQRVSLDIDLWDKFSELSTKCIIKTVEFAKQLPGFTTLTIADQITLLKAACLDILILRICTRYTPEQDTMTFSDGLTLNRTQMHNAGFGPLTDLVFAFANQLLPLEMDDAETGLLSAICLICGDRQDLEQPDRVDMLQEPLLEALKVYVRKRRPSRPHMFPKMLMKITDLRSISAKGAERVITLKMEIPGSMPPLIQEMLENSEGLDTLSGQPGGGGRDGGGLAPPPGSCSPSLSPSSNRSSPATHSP
# Method in brief: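 Cell-free TR-FRET binding assay on extracted receptor protein, run in antagonist mode; signal read 2 hours after chemical dosing. Loss of signal was fitted relative to DMSO baseline. Screened at 25 uM in duplicate, actives followed up in concentration series.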
# [11] = biological target: Retinoic acid receptor alpha (Homo sapiens) (UniProt P10276); assay: NVS_NR_hRARa_Agonist: NovaScreen (NVS) Nuclear Receptor Binding Assay for human Retinoic Acid Alpha Receptor Agonism (RAR) (AID 2283361)
# Method in brief: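 Cell-free TR-FRET binding read-out with extracted human RARα protein, read 2 h after compound addition. Gain of signal scored against DMSO baseline. Primary screen at a single 25 uM in duplicate; actives then retested in concentration series.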
# [12] = biological target: Estrogen receptor beta (Homo sapiens) (UniProt Q92731); assay: OT_ER_ERbERb_0480: Odyssey Thera (OT) 8-hour HEK293T Protein-Complementation Assay for Estrogen Receptor-beta/-beta Homodimer (AID 2283357);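 note: active means signal gain over DMSO baseline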
# Estrogen receptor beta (Homo sapiens), sequence (Q92731 whole entry, looked up, the tested form may be a part): as the sequence (Q92731 whole entry, looked up, the tested form may be a part) above
# Method in brief: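 Readout: increase in mean fluorescence intensity (nucleus for agonists; nucleus plus cytoplasm for antagonists) relative to DMSO, from a reporter-fragment complementation of human ER-beta LBD homodimer in HEK293T cells dosed 8 hours.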
# [13] = biological target: chimpanzee Androgen Receptor (AR), AR (gene 747460) (UniProt O97775); assay: NVS_NR_cAR: NovaScreen (NVS) Nuclear Receptor Binding Assay for chimpanzee Androgen Receptor (AR) (AID 2283346);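 note: radioligand displacement from AR measured by scintillation counting in a cell-free assay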
# chimpanzee Androgen Receptor (AR), AR (gene 747460), sequence (O97775 whole entry, looked up): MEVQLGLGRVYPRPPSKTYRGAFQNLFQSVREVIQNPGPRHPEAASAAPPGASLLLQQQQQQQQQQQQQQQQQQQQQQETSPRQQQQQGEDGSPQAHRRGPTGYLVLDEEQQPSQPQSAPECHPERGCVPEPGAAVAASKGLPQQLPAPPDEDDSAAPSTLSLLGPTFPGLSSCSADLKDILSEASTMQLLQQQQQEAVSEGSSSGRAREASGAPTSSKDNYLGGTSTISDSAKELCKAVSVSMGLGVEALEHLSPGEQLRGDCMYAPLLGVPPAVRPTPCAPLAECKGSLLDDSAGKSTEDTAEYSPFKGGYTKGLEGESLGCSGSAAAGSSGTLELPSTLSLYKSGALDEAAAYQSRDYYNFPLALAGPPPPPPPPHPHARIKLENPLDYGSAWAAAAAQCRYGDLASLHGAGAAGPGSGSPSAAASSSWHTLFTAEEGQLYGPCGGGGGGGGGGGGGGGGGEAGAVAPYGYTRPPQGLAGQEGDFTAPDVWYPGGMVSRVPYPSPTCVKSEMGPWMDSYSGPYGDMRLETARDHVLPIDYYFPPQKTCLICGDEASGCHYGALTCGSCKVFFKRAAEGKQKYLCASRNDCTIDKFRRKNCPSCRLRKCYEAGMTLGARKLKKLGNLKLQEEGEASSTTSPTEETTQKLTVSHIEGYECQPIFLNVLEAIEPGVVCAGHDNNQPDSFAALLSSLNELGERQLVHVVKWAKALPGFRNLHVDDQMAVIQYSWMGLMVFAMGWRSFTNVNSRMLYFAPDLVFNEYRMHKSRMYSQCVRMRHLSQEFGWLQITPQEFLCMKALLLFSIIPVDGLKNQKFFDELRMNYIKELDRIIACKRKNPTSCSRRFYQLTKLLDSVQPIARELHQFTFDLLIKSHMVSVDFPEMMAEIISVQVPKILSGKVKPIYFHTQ
# Method in brief: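 Cell-free radioligand displacement using receptor protein extracted from Sf9/Sf21 cells; bound radioligand measured by scintillation counting 72 hours after chemical dosing. Loss of signal versus DMSO baseline indicates binding; primary screen single-concentration in duplicate at 25 uM, actives followed in concentration series.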
# [14] = biological target: human Thyroid Receptor Alpha (TRa), THRA (gene 7067) (UniProt P10827); assay: NVS_NR_hTRa_Antagonist: NovaScreen (NVS) Nuclear Receptor Binding Assay for human Thyroid Receptor Alpha Antagonism (TRa) (AID 2283362);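 note: activity is loss of signal relative to DMSO baseline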
# human Thyroid Receptor Alpha (TRa), THRA (gene 7067), sequence (P10827 whole entry, looked up): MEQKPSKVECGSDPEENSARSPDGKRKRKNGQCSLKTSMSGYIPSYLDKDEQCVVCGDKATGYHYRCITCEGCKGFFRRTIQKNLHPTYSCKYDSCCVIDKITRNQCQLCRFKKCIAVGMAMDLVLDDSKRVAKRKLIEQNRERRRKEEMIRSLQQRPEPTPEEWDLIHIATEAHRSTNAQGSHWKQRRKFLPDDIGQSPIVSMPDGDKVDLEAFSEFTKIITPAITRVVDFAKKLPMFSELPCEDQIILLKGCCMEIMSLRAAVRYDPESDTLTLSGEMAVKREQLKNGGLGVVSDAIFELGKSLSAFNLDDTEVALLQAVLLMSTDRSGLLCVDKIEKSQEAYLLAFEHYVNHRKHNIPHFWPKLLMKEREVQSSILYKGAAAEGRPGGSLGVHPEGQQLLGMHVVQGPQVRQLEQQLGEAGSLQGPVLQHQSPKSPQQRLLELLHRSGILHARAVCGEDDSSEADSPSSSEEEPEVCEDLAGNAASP
# Method in brief: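 Actives from a duplicate 25 uM single-point screen were retested in concentration series. The cell-free antagonist-format binding assay was read by AlphaLISA chemiluminescence at 1 h, scored as signal loss relative to DMSO.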
# [15] = biological target: Nuclear receptor subfamily 1 group I member 2 (Homo sapiens) (UniProt O75469); assay: NVS_NR_hPXR: NovaScreen (NVS) Nuclear Receptor Binding Assay for human Pregnane X Receptor (PXR) (AID 2283365);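 note: a drop in FRET signal versus DMSO baseline means the compound binds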
# Nuclear receptor subfamily 1 group I member 2 (Homo sapiens), sequence (O75469 whole entry, looked up): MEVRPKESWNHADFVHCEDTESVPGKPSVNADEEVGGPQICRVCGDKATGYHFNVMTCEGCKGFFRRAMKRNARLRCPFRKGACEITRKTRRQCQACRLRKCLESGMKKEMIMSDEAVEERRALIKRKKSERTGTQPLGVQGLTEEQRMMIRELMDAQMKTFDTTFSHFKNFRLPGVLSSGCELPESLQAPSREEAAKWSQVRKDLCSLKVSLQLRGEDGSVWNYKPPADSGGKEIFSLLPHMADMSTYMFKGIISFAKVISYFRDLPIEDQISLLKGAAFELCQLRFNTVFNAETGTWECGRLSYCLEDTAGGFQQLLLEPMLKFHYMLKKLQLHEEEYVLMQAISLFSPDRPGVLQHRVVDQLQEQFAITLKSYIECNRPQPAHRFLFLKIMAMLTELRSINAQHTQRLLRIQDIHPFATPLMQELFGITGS
# Method in brief: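 Human PXR binding measured by TR-FRET in a cell-free format, 2 h exposure. Single-concentration duplicates at 25 uM preceded concentration-response retests of actives; endpoint fitted positively relative to DMSO, loss of signal indicating binding.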
# [16] = biological target: human Peroxisome Proliferator-activated Receptor alpha (PPARa), PPARA (gene 5465) (UniProt Q07869); assay: NVS_NR_hPPARa: NovaScreen (NVS) Nuclear Receptor Binding Assay for human Peroxisome Proliferator-activated Receptor alpha (PPARa) (AID 2283359);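 note: activity means loss of TR-FRET signal versus DMSO baseline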
# human Peroxisome Proliferator-activated Receptor alpha (PPARa), PPARA (gene 5465), sequence (Q07869 whole entry, looked up): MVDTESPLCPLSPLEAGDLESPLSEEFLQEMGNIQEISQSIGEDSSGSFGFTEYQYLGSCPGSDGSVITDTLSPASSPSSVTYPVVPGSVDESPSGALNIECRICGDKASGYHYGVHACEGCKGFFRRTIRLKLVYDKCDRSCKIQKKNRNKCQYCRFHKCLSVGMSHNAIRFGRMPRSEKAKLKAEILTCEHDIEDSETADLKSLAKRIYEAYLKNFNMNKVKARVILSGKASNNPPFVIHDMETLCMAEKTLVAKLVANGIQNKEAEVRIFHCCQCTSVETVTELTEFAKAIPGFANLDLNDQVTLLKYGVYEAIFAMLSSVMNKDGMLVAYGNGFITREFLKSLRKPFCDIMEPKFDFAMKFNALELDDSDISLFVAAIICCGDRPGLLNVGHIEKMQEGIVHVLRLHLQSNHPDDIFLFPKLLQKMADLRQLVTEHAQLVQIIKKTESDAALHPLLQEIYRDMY
# Method in brief: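 Cell-free binding assay with extracted human protein, read by TR-FRET 1 h after chemical dosing. Loss of signal relative to DMSO baseline indicates binding. Primary screen used duplicate single concentration (25 uM); actives followed up in concentration series.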
# [17] = biological target: Glucocorticoid receptor (Homo sapiens) (UniProt P04150); assay: NVS_NR_hGR: NovaScreen (NVS) Nuclear Receptor Binding Assay for human Glucocorticoid Receptor (GR) (AID 2283363);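 note: activity is loss of specific radioligand binding signal relative to DMSO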
# Method in brief: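 Cell-free radioligand binding with extracted receptor protein, read by filter-based scintillation counting 16 hours after dosing. Loss of specific signal versus DMSO baseline was scored. Primary screen ran in duplicate at 25 uM; actives were followed up in concentration series.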
smiles,measurement,setting,value
Oc1c(Cl)cc(Cl)c(Cl)c1Cc1c(O)c(Cl)cc(Cl)c1Cl,AC50,[1],24 µM (active)
same,outcome,[2],inactive
CCCCCCCCCCCC(=O)OCC(O)CO (configuration not stated),outcome,[3],inactive
same,outcome,[4],inactive
same,outcome,[5],inactive
same,outcome,[6],inactive
same,outcome,[7],inactive
same,outcome,[8],inactive
Cc1[nH]c(=O)c(C#N)cc1-c1ccncc1,outcome,[3],inactive
CS(=O)(=O)OCCCCOS(C)(=O)=O,AC50,[4],0.875 µM (active)
same,outcome,[5],inactive
same,outcome,[6],inactive
Cc1ccc(S(=O)(=O)Oc2ccc(N=Nc3ccc(-c4ccc(N=Nc5c(O)ccc6cc(S(=O)(=O)O)cc(S(=O)(=O)O)c56)c(C)c4)cc3C)cc2)cc1,outcome,[9],inactive
same,outcome,[10],inactive
CCOc1ccc(N=Nc2ccc(C=Cc3ccc(N=Nc4ccc(OCC)cc4)cc3S(=O)(=O)O)c(S(=O)(=O)O)c2)cc1,AC50,[10],12.9 µM (active)
Cc1cc(=O)oc2cc(N(C)C)ccc12,AC50,[11],14.6 µM (active)
CCCCC(CC)COC(=O)c1ccc(O)cc1 (configuration not stated),outcome,[11],inactive
CC1CCC(C(C)C)C(O)C1 (configuration not stated),outcome,[9],inactive
same,outcome,[12],inactive
O=C(Nc1ccc2c(O)c(N=Nc3ccc(N=Nc4ccc(S(=O)(=O)O)cc4)cc3)c(S(=O)(=O)O)cc2c1)c1ccccc1,AC50,[13],40.6 µM (active)
same,outcome,[5],inactive
same,outcome,[6],inactive
same,outcome,[7],inactive
same,outcome,[8],inactive
same,outcome,[12],inactive
same,AC50,[14],9.08 µM (active)
same,AC50,[15],1.19 µM (active)
OC[C@H]1O[C@@H]2O[C@H]3[C@H](O)[C@@H](O)[C@@H](O[C@H]4[C@H](O)[C@@H](O)[C@@H](O[C@H]5[C@H](O)[C@@H](O)[C@@H](O[C@H]6[C@H](O)[C@@H](O)[C@@H](O[C@H]7[C@H](O)[C@@H](O)[C@@H](O[C@H]8[C@H](O)[C@@H](O)[C@@H](O[C@H]9[C@H](O)[C@@H](O)[C@@H](O[C@H]1[C@H](O)[C@H]2O)O[C@@H]9CO)O[C@@H]8CO)O[C@@H]7CO)O[C@@H]6CO)O[C@@H]5CO)O[C@@H]4CO)O[C@@H]3CO,outcome,[12],inactive
same,outcome,[16],inactive
same,outcome,[14],inactive
same,AC50,[15],4.18 µM (active)
CCCCCC(C=O)=Cc1ccccc1,outcome,[12],inactive
same,outcome,[16],inactive
CC(C)CCCCCCc1ccc(OCCOCCO)cc1,outcome,[5],inactive
same,outcome,[6],inactive
same,AC50,[7],33.8 µM (active)
same,AC50,[8],36.5 µM (active)
same,outcome,[15],inactive
CCc1ccc(O)cc1,outcome,[9],inactive
same,outcome,[12],inactive
same,outcome,[15],inactive
OCC(O)c1ccccc1 (configuration not stated),outcome,[5],inactive
same,outcome,[6],inactive
CC(C)NCC(O)COc1ccc(CC(N)=O)cc1 (configuration not stated),outcome,[5],inactive
same,outcome,[6],inactive
C[Si](C)(C)O[Si](C)(C)C,outcome,[12],inactive
Oc1ccc2cc(SSc3ccc4cc(O)ccc4c3)ccc2c1,AC50,[13],31.9 µM (active)
same,outcome,[14],inactive
same,outcome,[15],inactive
CCCCCCC(C)(C)S,outcome,[12],inactive
Nc1ccccc1[N+](=O)[O-],outcome,[13],inactive
same,outcome,[12],inactive
CCCCCCCCCC(=O)OC,outcome,[12],inactive
OCc1cccc(Oc2ccccc2)c1,AC50,[13],25 µM (active)
same,outcome,[9],inactive
C=C(C)[C@@H]1CC=C(C)C(=O)C1,outcome,[12],inactive
CCCCCCCCSCCO,outcome,[9],inactive
C=C1CC[C@H](O)C/C1=C/C=C1\CCC[C@]2(C)[C@@H]([C@H](C)/C=C/[C@H](C)C(C)C)CC[C@@H]12,AC50,[13],28.4 µM (active)
same,outcome,[12],inactive
same,AC50,[17],25 µM (active)
same,AC50,[15],12 µM (active)
CCc1cc(Cc2cc(CC)cc(C(C)(C)C)c2O)c(O)c(C(C)(C)C)c1,AC50,[9],15.8 µM (active)
Nc1ccc(N)c2c1C(=O)c1ccccc1C2=O,outcome,[13],inactive
same,outcome,[9],inactive
same,outcome,[12],inactive
same,outcome,[14],inactive
CC(C=O)Cc1ccc(C(C)(C)C)cc1 (configuration not stated),outcome,[9],inactive
same,outcome,[12],inactive
CCCCC1CCC(O)CC1 (configuration not stated),outcome,[9],inactive
C[C@H]1O[C@@H](O[C@H]2[C@@H](O)C[C@H](O[C@H]3[C@@H](O)C[C@H](O[C@H]4CC[C@@]5(C)[C@H](CC[C@@H]6[C@@H]5C[C@@H](O)[C@]5(C)[C@@H](C7=CC(=O)OC7)CC[C@]65O)C4)O[C@@H]3C)O[C@@H]2C)C[C@H](O)[C@@H]1O,outcome,[9],inactive
same,outcome,[12],inactive
CC(=O)CC(=O)Nc1ccccc1,outcome,[2],inactive
CCOC(=O)[C@@H](C)Oc1ccc(Oc2nc3ccc(Cl)cc3o2)cc1,outcome,[9],inactive
BrCc1cccc(Oc2ccccc2)c1,AC50,[13],25 µM (active)
same,outcome,[9],inactive
same,AC50,[12],60.7 µM (active)
CCCCCCCCC=CCCCCCCCC1=NCCN1CCO,AC50,[13],35.8 µM (active)
same,AC50,[9],23.3 µM (active)
same,outcome,[12],inactive
same,AC50,[10],25 µM (active)
same,AC50,[17],5.02 µM (active)
CCCCCCCCCCCCCC(=O)OCC(O)CO (configuration not stated),outcome,[9],inactive
CCCCCCCCCCCCCCN(CCO)CCO,outcome,[12],inactive
same,outcome,[10],inactive
same,AC50,[17],8.13 µM (active)
same,outcome,[15],inactive
CCCCCCCCc1ccc(S(=O)(=O)O)cc1,AC50,[10],16.8 µM (active)

# Reference: PubChem BioAssay (EPA / NIEHS)
